Activity calls are given as the source filed them. How the source made its calls: active means hit-call score of the fitted dose curve at least 0.9, where 1 is the maximum; inactive means score below 0.9.
Assay: ATG_ERE_CIS: Attagene CIS-FACTORIAL HepG2 Assay for Estrogen Response Element (ERE) (AID 2282940)
Details: HepG2 ERE cis-reporter, Attagene RNA transcript; actives raise or lower the signal
Protocol: ATG_CIS is a cell-based, multiplexed-readout assay that uses HepG2, a human liver cell line, with measurements taken at 24 hours after chemical dosing in a 24-well plate.ATG_ERE_CIS is one of 52 assay component(s) measured or calculated from the ATG_CIS assay. It is designed to make measurements of mRNA induction, a form of inducible reporter, as detected with fluorescence intensity signals by Reverse transcription polymerase chain reaction (RT-PCR) and Capillary electrophoresis technology.Data from the assay component ATG_ERE_CIS was analyzed into 1 assay endpoint. This assay endpoint, ATG_ERE_CIS, was analyzed with bidirectional fitting relative to DMSO as the negative control and baseline of activity. Using a type of inducible reporter, measures of mRNA for gain or loss-of-signal activity can be used to understand the reporter gene at the transcription factor-level as they relate to the gene ESR1. Furthermore, this assay endpoint can be referred to as a primary readout, because this assay has produced multiple assay endpoints where this one serves a reporter gene function. To generalize the intended target to other relatable targets, this assay endpoint is annotated to the nuclear receptor intended target family, where the subfamily is steroidal.
Human liver HepG2 cells are transiently transfected with multiple reporter transcription units (MRTUs) in 6-well plates using FuGene 6 reagent (Roche; 3 ml FuGene/1 mg DNA). The MRTU constructs are regulated by a cis-regulating element (promoter). […] A major difference between the CIS and TRANS system is that in CIS activities of endogenous TFs are measured, whereas the TRANS assay evaluates changes in activities of exogenous, chimeric NR-Gal4 proteins. […] At the end of 24 hour incubation, total RNA was isolated using TriZol reagent (Invitrogen). The isolated RNA is then reverse-transcribed using oligo(dT) primer and Mo-MLV reverse transcriptase (Invitrogen) with DNAse I (Ambion) treatment for 30 min. The one-tenth of the produced cDNA was amplified by PCR using Taq DNA polymerase (Invitrogen) and two reporter sequence-specific primers. The PCR products were fluorescently labeled by primer extension with 6-arboxyfluorescein (6-FAM) 5'-labeled reporter sequence-specific primer (2 min at 95 C, 20 s at 68 C and 10 min at 72 C) and these products were digested with 5U of HpaI (New England Biolabs) for 2h at 37 C. The fragments were purified using Qiaquick PCR columns (Qiagen), analyzed on an ABI 3130xL genetic analyzer (Applied Biosystems) with peak positions identified by using a set of X-rhodamine (ROX)-labeled MapMarker1000 molecular weight standards (BioVentures). The raw capillary electrophoresis data was processed using Attagraph software (Attagene).

Row | SMILES | outcome | AC50
1 | CCOC(OCC)OCC | inactive | 
2 | FC(F)(F)C(F)(F)C(F)(F)C(F)(F)C(F)(F)C(F)(F)C(F)(F)CCI | inactive | 
3 | Brc1ccccn1 | inactive | 
4 | OCCC(O)CO (stereo not given) | inactive | 
5 | CC1=CCC(=O)O1 | inactive | 
6 | COCCOCCC[Si](C)(O[Si](C)(C)C)O[Si](C)(C)C | inactive | 
7 | CCCCOC(=O)C(C)O (stereo not given) | inactive | 
8 | Cc1ccc([N+](=O)[O-])c(C)c1 | inactive | 
9 | OCC(F)(F)C(F)(F)C(F)(F)C(F)(F)C(F)(F)C(F)(F)C(F)(F)C(F)(F)CO |  | 0.163 µM (active)
10 | CO[Si](C)(CCC(F)(F)C(F)(F)C(F)(F)C(F)(F)C(F)(F)C(F)(F)F)OC | inactive | 
11 | Cc1ccc2c(c1)OCC(=O)CO2 | inactive | 
12 | CCOCOCC | inactive | 
13 | Cc1cc(O)c(C(C)(C)C)cc1C(C)(C)C | inactive | 
14 | O=C(O)CCC(F)(F)C(F)(F)C(F)(F)F | inactive | 
15 | CCc1cc(Cc2cc(CC)c(N)c(CC)c2)cc(CC)c1N | inactive | 
16 | O=C1C=CC(=O)N1c1ccccc1 | inactive | 
17 | c1ccc(C[P+](c2ccccc2)(c2ccccc2)c2ccccc2)cc1 | inactive | 
18 | CCN(CC)c1ccc(N=Nc2ccccc2)cc1 | inactive | 
19 | CCC/C=C/CO | inactive | 
20 | CCN(CC)c1ccc2c(c1)Oc1cc(N(CC)CC)ccc1C21OC(=O)c2ccccc21 | inactive | 

Row | SMILES | outcome | AC50
21 | CO[Si](CCCOCC1CO1)(OC)OC (stereo not given) | inactive | 
22 | NC(=O)C(F)(F)C(F)(F)C(F)(F)C(F)F | inactive | 
23 | O=C(O)C(F)(F)C(F)(F)C(F)(F)OC(F)(F)F | inactive | 
24 | OCC(O)CC(F)(F)C(F)(F)C(F)(F)C(F)(F)C(F)(F)C(F)(F)C(F)(F)C(F)(F)F (stereo not given) | inactive | 
25 | CC(C)C(=O)OCc1ccccc1 | inactive | 
26 | CC1=CCC2C(=O)OC(=O)C2C1 (stereo not given) | inactive | 
27 | C=CC(=O)OCC(F)(F)C(F)(F)C(F)(F)C(F)(F)C(F)(F)C(F)(F)C(F)(F)C(F)F |  | 5.14 µM (active)
28 | CCOC(=O)CCC(C)=O | inactive | 
29 | O=C(Cl)c1ccc(Cl)cc1Cl | inactive | 
30 | O=C1c2c(O)ccc(Nc3ccc(CCO)cc3)c2C(=O)c2c([N+](=O)[O-])ccc(O)c21 | inactive | 
31 | CC(C)(C)c1cc(CCC(=O)OCC(COC(=O)CCc2cc(C(C)(C)C)c(O)c(C(C)(C)C)c2)(COC(=O)CCc2cc(C(C)(C)C)c(O)c(C(C)(C)C)c2)COC(=O)CCc2cc(C(C)(C)C)c(O)c(C(C)(C)C)c2)cc(C(C)(C)C)c1O |  | 7.29 µM (active)
32 | CCN=c1cc2oc3cc(NCC)c(C)cc3c(-c3ccccc3C(=O)OCC)c-2cc1C | inactive | 
33 | COC(F)(C(F)F)C(F)(F)F (stereo not given) | inactive | 
34 | CCCCCCCCCCCCC[N+](C)(C)Cc1ccccc1 | inactive | 
35 | CN(C)C(C)(C)CO | inactive | 
36 | Nc1cc([N+](=O)[O-])cc(Cl)c1O | inactive | 
37 | FC(F)(F)C(F)(F)C(F)(F)C(F)(F)C(F)(F)C(F)(F)CC[Si](Cl)(Cl)Cl | inactive | 
38 | O=C(O)C(F)(F)OC(F)(F)C(F)(F)OC(F)(F)C(F)(F)OC(F)(F)F | inactive | 
39 | CCCCCCCCCCCC(=O)Cl | inactive | 
40 | OCCCc1cccnc1 | inactive | 
